# Data reported in PubChem BioAssay (NCATS).
# Records with an inconclusive call do not appear. Calls of active or inactive are those of the source. Calls follow the shape of the full dose curve. Square brackets hold non-standard residues; d marks the D form. Peptide text beside a SMILES is read from it. ξ: configuration not given here. d(hArg(Et2)) = CCN=C(NCC)NCCCC[C@@H](N)C(=O)O; hArg(Et2) = CCN=C(NCC)NCCCC[C@H](N)C(=O)O; Phe(4-Cl) = N[C@@H](Cc1ccc(Cl)cc1)C(=O)O; ξ2Nal = NC(Cc1ccc2ccccc2c1)C(=O)O; 3Pal = N[C@@H](Cc1cccnc1)C(=O)O; ξP = O=C(O)C1CCCN1
# Assay: VSVG counterscreen qHTS to identify inhibitors of SARS-CoV-2 cell entry (AID 1645847); also: nearly all actives have a fitted effect of over 65% in size
# Settings: VSV-G pseudotyped particle entry, luciferase; series mostly up to 57.2 µM
# Excerpt: Assay Provider: Wei Zheng, Ph.D.
# National Center for Advancing Translational Sciences, National Institute of Health, Rockville, MD.
# SARS-CoV-2 spike protein, within the viral envelope, mediates viral attachment and infection of host cells. The SARS-CoV-2 spike protein specifically binds to the host receptor ACE2 (Angiotensin-converting enzyme 2). This interaction promotes endocytosis of the viral particle, additional events lead to viral-host cell membrane fusion and release of the viral contents, allowing viral replication.
# While SARS-CoV-2 requires BSL-3 facilities for live virus work, pseudotyped partices (PP) that incorporate SARS-CoV-2 spike proteins without replication elements could facilitate studies on viral entry mechanisms in a BSL-2 setting. This PP cell entry assay could also enable screening of small molecule compound libraries in BSL-2 setting to identify inhibitors of SARS-CoV-2 cell entry.
# SEQUENCE No. (e.g., 1, 2, 3, etc.); […] (e.g., Cells, Incubation, Reagent, etc.); VALUE and DESCRIPTION.
# 1. Cells. Seed 1500 HEK293-ACE2 cells (Expi293F with stable expression of human ACE2) in 2 microL/well media (DMEM, 10% FBS, 1x L-glutamine, 1x Pen/Strep, 1 ug/ml puromycin) in white 1536-well assay plates (Greiner #782073).
# 2. Incubation. Incubate at 37 degrees C with 5% CO2 overnight (~16 h).
# 3. Compound. Dispense 23 nL/well compounds in DMSO via pin transfer.
# 4. Incubation. Incubate for 1 h at 37C 5% CO2.
# 5. Reagent. Dispense 2 microL/well of vesicular stomatitis virus G glycoprotein (VSV-G) pseudotyped particles (PP). [a] PPs are produced with murine leukemia virus pseudo-typing.
# 6. Centrifugation. […]
# 7. Incubation. Incubate at for 48 h at 37C 5% CO2
# 8. Centrifugation. Remove supernatant with gentle centrifugation using a Blue Washer (BlueCat Bio).
# 9. Reagent. Dispense 4 microL/well of Bright-Glo Luciferase detection reagent (Promega #E2620).
# 10. Incubation. Incubate for 5 min at room temperature.
# 11. Detection. Read luminescence signal (ViewLux plate reader, PerkinElmer). Data was normalized with wells containing VSV-G PP as 100%, and wells containing bald PP (no fusion protein) as 0%.
# Potency is read from the fitted curve at half-maximal effect.
row,SMILES,Potency
1,CCNC(=NCCCC[C@H](NC(=O)[C@H](CC(C)C)NC(=O)[C@@H](CCCCN=C(NCC)NCC)NC(=O)[C@@H](Cc1ccc(O)cc1)NC(=O)[C@@H](CO)NC(=O)[C@H](Cc1cccnc1)NC(=O)[C@H](Cc1ccc(Cl)cc1)NC(=O)C(Cc1ccc2ccccc2c1)NC(C)=O)C(=O)N1CCCC1C(=O)N[C@H](C)C(N)=O)NCC (stereo not given in full) (Ac-[ξ2Nal][Phe(4-Cl)][3Pal][dS][dY][d(hArg(Et2))]L[hArg(Et2)][ξP][dA]-NH2),857 nM (active)
2,C=C[C@@H]1C[C@]1(NC(=O)[C@@H]1C[C@@H](Oc2ncc(OC)c3ccc(Cl)cc23)CN1C(=O)[C@@H](NC(=O)OC(C)(C)C)C(C)(C)C)C(=O)NS(=O)(=O)C1CC1,10800 nM (active)
3,COc1ccc2[nH]c3c(c2c1)CCN[C@]31CS[C@@H]2c3c(OC(C)=O)c(C)c4c(c3[C@H](COC1=O)N1[C@@H]2[C@H]2c3c(cc(C)c(OC)c3O)C[C@@H]([C@@H]1O)N2C)OCO4,3.5 nM (active)
4,CC(=O)c1ccc2c(c1)c1cc(C(C)=O)ccc1n2CCNC(C)C,136 nM (active)
5,O=C(Nc1cc(Oc2cc(F)c(NC(=O)C3(C(=O)Nc4ccc(F)cc4)CC3)cc2F)ccn1)C1CC1,15200 nM (active)
6,CO[C@H](C(=O)[C@@H](O)[C@@H](C)O)C1Cc2cc3cc(O[C@H]4C[C@@H](O[C@H]5C[C@@H](O)[C@H](O)[C@@H](C)O5)[C@@H](O)[C@@H](C)O4)c(C)c(O)c3c(O)c2C(=O)[C@H]1O[C@H]1C[C@@H](O[C@H]2C[C@@H](O[C@H]3C[C@](C)(O)[C@H](O)[C@@H](C)O3)[C@H](O)[C@@H](C)O2)[C@H](O)[C@@H](C)O1 (stereo not given in full),152 nM (active)
7,NC(=O)c1ccccc1Nc1ccnc(Nc2cccc(O)c2)n1,7640 nM (active)
8,O=C(O)c1ccc(-c2c[nH]c3ncc(-c4ccccc4)cc23)cc1C1CCCC1,541 nM (active)
9,CC(C)[C@]12O[C@H]1[C@@H]1O[C@@]13[C@@]1(C)CCC4=C(COC4=O)[C@@H]1C[C@@H]1O[C@@]13C2=O,341 nM (active)
10,CC(Cc1ccc(O)c(O)c1)C(C)Cc1ccc(O)c(O)c1 (stereo not given),27100 nM (active)
11,C=CC(=O)N1CCC(Oc2cc3c(Nc4ccc(Cl)c(Cl)c4F)ncnc3cc2OC)CC1,961 nM (active)
12,CCN1CCN(Cc2ccc(Nc3ncc(F)c(-c4cc(F)c5nc(C)n(C(C)C)c5c4)n3)nc2)CC1,6810 nM (active)
13,C=C1C[C@@H]2CC[C@@]34C[C@H]5O[C@H]6[C@@H](O3)[C@H]3O[C@H](CC[C@@H]3O[C@H]6[C@H]5O4)CC(=O)C[C@@H]3[C@@H](OC)[C@@H](C[C@H](O)CN)O[C@H]3C[C@H]3O[C@@H](CC[C@@H]1O2)C[C@@H](C)C3=C,111 nM (active)
14,Cc1cncc(CN2CCC(=C3c4ccc(Cl)cc4CCc4cccnc43)CC2)c1,27100 nM (active)
15,COc1ccc(S(=O)(=O)N2CCc3cccc(-c4ccncc4)c32)cc1,1520 nM (active)
16,CC(C)c1cc(CNc2nc(Nc3cc(C4CC4)[nH]n3)cc(N3CCN(C)CC3)n2)on1,541 nM (active)
17,COc1cc(N2CCC(N3CCN(C)CC3)CC2)ccc1Nc1ncc(Cl)c(Nc2ccccc2P(C)(C)=O)n1,inactive
18,CC/C(=C(/c1ccc(O)cc1)c1ccc(OCCNC)cc1)c1ccccc1,24100 nM (active)
19,CS(=O)(=O)c1ccc(-c2cnc(NCc3ccco3)n3cnnc23)cc1,inactive
20,[2H]C([2H])([2H])C(O)([C@@H](C)/C=C/[C@@H](C)[C@H]1CC[C@H]2/C(=C/C=C3C[C@@H](O)C[C@H](O)C3)CCC[C@]12C)C([2H])([2H])[2H],3830 nM (active)

row,SMILES,Potency
1,Cc1nnc(C[C@@H]2C=C(c3ccc(Cl)cc3)c3ccccc3-n3c(C)nnc32)o1,9610 nM (active)
2,CO[C@@H]1[C@@H](O)[C@H](O)[C@@H](n2c3c(Cl)cccc3c3c4c(c5c6cccc(Cl)c6[nH]c5c32)C(=O)NC4=O)O[C@H]1CO,857 nM (active)
3,CN[C@H]1CN(c2ccc3c(=O)c(C(=O)O)cn(-c4nccs4)c3n2)C[C@@H]1OC,622 nM (active)
4,CS[C@H]1SC[C@@H]2C(=O)N(C)[C@H](C(C)C)C(=O)OC[C@H](NC(=O)c3cnc4ccccc4n3)C(=O)N[C@H](C)C(=O)N(C)[C@H]1C(=O)N(C)[C@H](C(C)C)C(=O)OC[C@H](NC(=O)c1cnc3ccccc3n1)C(=O)N[C@H](C)C(=O)N2C,7.6 nM (active)
5,C=CC(=O)N1CC[C@@H](Oc2nc(Nc3ccc(N4CCC(N5CCN(C)CC5)CC4)cc3)c(C(N)=O)nc2CC)C1,5270 nM (active)
6,CC[C@]12C=CCN3CC[C@@]4(c5cc([C@@]6(C(=O)OC)C[C@H]7C[C@@H](C(C)(F)F)CN(Cc8c6[nH]c6ccccc86)C7)c(OC)cc5N(C)[C@H]4[C@@](O)(C(=O)OC)[C@@H]1OC(C)=O)[C@@H]32,127 nM (active)
7,OC1CCC(Oc2cccc3cnc(Nc4ccc5nc[nH]c5c4)nc23)CC1 (stereo not given),341 nM (active)
8,CO[C@H]1C[C@H](O[C@@H]2[C@H](C)O[C@H](O[C@@H]3/C(C)=C/C[C@@H]4C[C@@H](C[C@]5(C=C[C@H](C)[C@@H](C6CCCCC6)O5)O4)OC(=O)[C@@H]4C=C(C)C(O)[C@H]5OC/C(=C\C=C\[C@@H]3C)[C@]54O)C[C@@H]2OC)O[C@@H](C)[C@@H]1O (stereo not given in full),1360 nM (active)
9,O=C(/C=C\n1cnc(-c2cc(C(F)(F)F)cc(C(F)(F)F)c2)n1)NNc1cnccn1,1710 nM (active)
10,CN(C)CCN1C(=O)c2cccc3cc(NC(N)=O)cc(c23)C1=O,12100 nM (active)
11,COC[C@H]1C[C@@H](c2ncc(-c3ccc4c(c3)COc3cc5c(ccc6[nH]c([C@@H]7CC[C@H](C)N7C(=O)[C@@H](NC(=O)OC)C(C)C)nc65)cc3-4)[nH]2)N(C(=O)[C@H](NC(=O)OC)c2ccccc2)C1,1520 nM (active)
12,COc1ccc(N(C)c2nc(C)nc3ccccc23)cc1,4820 nM (active)
13,CC[C@@]1(O)C(=O)OCc2c1cc1n(c2=O)Cc2c-1nc1ccccc1c2CCNC(C)C,6.1 nM (active)
14,CC(C)n1c(=O)cc(N[C@@H](C)c2ccccc2)[nH]c1=O,inactive
15,C=C1C/C(=C\C=C2/CCC[C@]3(C)[C@@H]([C@H](C)/C=C/C(C)C(C)C)CC[C@@H]23)[C@@H](O)C[C@@H]1O (stereo not given in full),429 nM (active)
16,Cc1cccc(/C=N/Nc2cc(N3CCOCC3)nc(OCCc3ccccn3)n2)c1,7640 nM (active)
17,COc1ccc(COc2ccc(Cc3cnc(N)nc3N)cc2OC)cc1,6810 nM (active)
18,COCCNCc1ccc(-c2cc3nccc(Oc4ccc(NC(=S)NC(=O)Cc5ccc(F)cc5)cc4F)c3s2)nc1,1360 nM (active)
19,CN(C)CCCOc1ccc(-c2ccc3ncc4c(c3c2)n(C2CCOCC2)c(=O)n4C)cn1,2350 nM (active)
20,Cn1cc(C2=C(c3cn(C)c4cc([N+](=O)[O-])ccc34)C(=O)NC2=O)c2ccccc21,1080 nM (active)
